The values that follow come from PubChem BioAssay AID1053180 (Broad Institute, 2014).

The whole screen tested about 9,600 compounds, of which about 20 (0.2%) were called active. This is one part of a sample in which actives are shown more often than they occur. Unmarked numbers belong to inactive results.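 How the source made its calls: active means highest normalized replicate activity of 15 or more, or at least half the replicates reach 15 or more; inactive means neither condition met.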

The experiment can be described thus: Pax4 mRNA upregulation in alpha cells – RT-PCR, mouse alpha TC1 cells, single point, primary screen (AID 1053180).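 Further: Pax4 Ct normalized to GAPDH with activation seen as lower delta delta Ct; plate controls were plate neutral control wells for no effect and Pax4 plasmid positive control for full effect.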 To be noted: Pax4 mRNA qPCR, 6 days, at 10 µM, hits give high values, 100% = Pax4 plasmid added at qPCR. In general terms: Real-time PCR tracks product formation cycle by cycle.
With `C[C@H](NC(=O)C[C@H]1C=C[C@@H](NC(=O)c2cccnc2)[C@H](CO)O1)c1ccccc1`, the activation is 0.0005%.
In the case of `COc1ccc(S(=O)(=O)N2C[C@H](O)COC[C@@H]3O[C@@H](CC(=O)N[C@H]4CCN(Cc5ccccc5)C4)CC[C@H]32)cc1`, the activation is -0.0135%.
Consider `COc1ccc(C(=O)N2C[C@H]3[C@@H](c4ccccc42)[C@@H](CO)N3C(=O)Cc2ccccn2)cc1`, for which the activation was 0%.
For the molecule `O=C(C[C@@H]1CC[C@H]2[C@@H](COC[C@@H](O)CN2C(=O)Cc2ccccc2)O1)NC1Cc2ccccc2C1`, the activation was 0.021%.
In the case of `CCCN1C[C@H](C)[C@H](OC)CN(C)C(=O)c2ccc(NS(=O)(=O)c3cn(C)cn3)cc2OC[C@@H]1C` it was 0.0005%; in that of `CN(C)CC(=O)N1[C@H](CO)[C@@H](c2ccc(C#CC3CCCCC3)cc2)[C@@H]1C#N`, 0.005%; in that of `CN(C)C(=O)c1cccc(-c2ccc(C3[C@@H]4CN(Cc5cocn5)C[C@H]3N4)cc2)c1` (stereo not given in full), 0.001%.
Take `O=S(=O)(c1ccc(F)cc1)N1CCCCN2[C@H](CO)[C@H](c3ccc(-c4cncnc4)cc3)[C@H]2C1`: the activation is 0.001%.
In the case of `N#C[C@@H]1[C@@H](c2ccccc2-c2ccccc2F)[C@H](CO)N1C(=O)Cc1ccccc1` it was 0.001%; in that of `COc1cccc(-c2ccc3c(c2)O[C@H](CN(C)Cc2cccnc2)[C@H](C)CN([C@@H](C)CO)S3(=O)=O)c1`, 0.057%.
`CN(C)CC(=O)N1[C@H](C(=O)Nc2nccs2)[C@@H](CO)[C@@H]2Cn3c(ccc(C4=CCCCC4)c3=O)[C@@H]21`: the activation is 0%.
As to `C[C@@H]1CN([C@@H](C)CO)C(=O)c2c(c3ccccc3n2C)-c2ccccc2CO[C@H]1CN(C)C(=O)[C@H](Cc1ccccc1)N(C)C`, the activation was 0.0095%.
As to `O=C(C[C@@H]1C[C@H]2c3cc(NC(=O)NC4CCCC4)ccc3O[C@H]2[C@H](CO)O1)NCc1ccccc1F`, the activation was 0.02%.
With `CCCNC(=O)N1[C@H](CO)[C@@H](c2ccccc2-c2cccc(C)c2)[C@@H]1C#N`, the activation was 0.0075%.
Consider `CO[C@H]1CN(C)C(=O)c2ccc(NC(=O)c3nc4ccccc4s3)cc2OC[C@H](C)N(Cc2cccnc2)C[C@@H]1C`, for which the activation was 0.009%.
Turning to `CN(C)C(=O)c1ccc(-c2ccc(C3[C@@H]4CN(Cc5ccccc5Cl)C[C@H]3N4)cc2)cc1` (stereo not given in full), the activation was 0.0085%.
As to `COc1ccc(NC(=O)N[C@H]2CC[C@@H](CCNC(=O)CN3CCOCC3)O[C@H]2CO)cc1`, the activation is 0.002%.
For `COCCN(C[C@H]1N[C@H](CO)[C@@H]1c1ccccc1)C(=O)NC1CCCC1`, the activation is 0.002%.
On to `C[C@@H]1CCCCO[C@@H](CN(C)S(=O)(=O)c2ccc(F)cc2)[C@H](C)CN([C@@H](C)CO)C(=O)c2cc(N(C)C)ccc2O1`, for which the activation was 0.002%.
With `CN(C)C(=O)c1ccc(-c2ccc([C@H]3[C@H](C#N)N(C(=O)C4CC4)[C@H]3CO)cc2)cc1`, the activation was 0.0005%.
With `Cc1nn(C)cc1NC(=O)C[C@@H]1CC[C@@H]2[C@H](COc3ccc(NC(=O)c4cccc(F)c4)cc3C(=O)N2C)O1`, the activation was 0.0015%.
In the case of `C[C@@H]1CN([C@@H](C)CO)C(=O)c2ccccc2-c2ccccc2CO[C@@H]1CN(C)C(=O)NC1CCCCC1`, the activation is -0.0015%.
In the case of `Cc1noc(C)c1S(=O)(=O)N(C)C[C@H]1Oc2ccc(NC(=O)c3ccncc3)cc2CC(=O)N([C@H](C)CO)C[C@H]1C` it was -0.009%; in that of `C/C=C/c1ccc(C2[C@@H]3CN(S(=O)(=O)c4ccccc4F)C[C@H]2N3)cc1` (stereo not given in full), 0.01%.
As for `COCC(=O)N1[C@@H](C#N)[C@@H](c2ccccc2C2=CCCC2)[C@@H]1CO`, the activation was 0.01%.
With `CC(C)(O)C#Cc1ccc([C@H]2[C@H]3CN(S(C)(=O)=O)CCCCN3[C@H]2CO)cc1`, the activation is 0.0005%.
In the case of `O=C(Nc1ccc2c(c1)[C@@H]1C[C@@H](CC(=O)N3CCCCC3)O[C@H](CO)[C@@H]1O2)NC1CCCCC1` it was 0.012%; in that of `O=C(CN1CCOCC1)N1CC[C@@H]2[C@@H](CO)Nc3ccc(-c4ccccc4F)cc3[C@@H]21`, 0.001%.
In the case of `CO[C@H](CN(C)Cc1cc(F)ccc1F)[C@@H](C)CN(C(=O)Nc1ccc(C(F)(F)F)cc1)[C@H](C)CO` it was 0.0245%.
For the molecule `CO[C@@H](CN(C)Cc1cc(F)ccc1F)[C@@H](C)CN(C(=O)Nc1ccc(C(F)(F)F)cc1)[C@H](C)CO`, the activation is 19.2% (active).
Consider `CNC[C@H]1Oc2cc(C#Cc3ccccc3OC)ccc2S(=O)(=O)N([C@H](C)CO)C[C@@H]1C`, for which the activation was 0.402%.
`C[C@@H]1CN([C@H](C)CO)C(=O)Cc2cc(NS(=O)(=O)c3ccc(Cl)cc3)ccc2O[C@@H]1CN(C)C(=O)Nc1ccc(C(F)(F)F)cc1`: the activation is 0.005%.
Take `O=C(c1ccccn1)N1CC[C@@H]2[C@@H](CO)Nc3ccc(C#Cc4cccnc4)cc3[C@@H]21`: the activation was 0.001%.
In the case of `O=C(NC[C@@H]1[C@@H](c2ccccc2)[C@@H](CO)N1Cc1ccccn1)C1CCCC1`, the activation is -0.003%.
With `O=C(C[C@@H]1CC[C@H]2[C@@H](COC[C@H](O)CN2S(=O)(=O)c2cccc(F)c2)O1)NCc1ccncn1`, the activation was 0.011%.
On to `COc1ccc2c3c([nH]c2c1)[C@H](CO)N(S(=O)(=O)c1cn(C)cn1)CC31CCN(CC2CCCCC2)CC1`, for which the activation was 0.0045%.
Then `COc1cccc(-c2cccc(-c3nc(C(=O)Nc4ccc(-c5ccccc5)cc4)cc4c3[C@@H](CCO)N(S(=O)C(C)(C)C)C4)c2)c1` (stereo not given in full), with 42.4% (active); and `C[C@H]1CN([C@@H](C)CO)C(=O)c2ccccc2-c2ccccc2CO[C@H]1CN(C)Cc1ccc2c(c1)OCCN2C`, with 0.073%.
For the molecule `O=C(C[C@H]1CC[C@H]2[C@@H](COC[C@@H](O)CN2S(=O)(=O)c2ccc(F)cc2)O1)NCCN1CCCCC1`, the activation is 0.003%.
In the case of `O=C(CN1CCOCC1)N[C@@H]1CC[C@@H](CCn2cc(C3CC3)nn2)O[C@@H]1CO` it was 0.0035%.
